This note sets out measurements from PubChem BioAssay (NCI).

This is part of a sample that, as a whole, favours compounds with a hit. Of some 83,000 tested, about 20% had one in any assay.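 Single-concentration screen, 48 h exposure, 96-well plates. Endpoint: percent growth. Below 10 = active.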 Unmarked numbers belong to inactive results. Active and inactive are the calls of the source.

This experiment concerns NCI/ADR-RES ovarian. Briefly: NCI-60 one-dose screen, 48 h (100 = growth as untreated, 0 = no growth, -100 = all killed). The following applies: 10 µM unless noted.
For `Cn1cc(C2=C(c3cn(C4CCN(Cc5ccccn5)CC4)c4ccccc34)C(=O)NC2=O)c2ccccc21`, the growth was 84.4%.
With `O=C1OCCC1Br` (stereo not drawn) the figure was 106%.
With `CC(CO)NC1CCCCC1` (stereo not drawn) the figure was 116%; with `CC[C@H](C)[C@H](NC(=O)C12CC(NC(C)=O)(C1)C2)C(=O)N(C)[C@H](C[C@@H](OC(C)=O)c1nc(C(=O)N[C@@H](Cc2ccccc2)C[C@H](C)C(=O)OC)cs1)C(C)C`, 80.5%.
With `CC[C@H](C)[C@H](NC(=O)NC(C)(C)C)C(=O)N(C)[C@H](C[C@@H](OC(C)=O)c1nc(C(=O)N[C@@H](Cc2ccccc2)C[C@H](C)C(=O)OC)cs1)C(C)C` the figure was 23.3%.
For `ClCCN(CCCl)Cc1ccc(Nc2ccnc3cc(Cl)ccc23)cc1`, the growth is 71.3%.
Take `O=C(N/N=C\c1ccc(N(CCCl)CCCl)cc1)c1cccc([N+](=O)[O-])c1`: the growth was 88.1%.
On to `O=[N+]([O-])c1c(Br)sc(Br)c1[N+](=O)[O-]`, for which the growth is -23.6% (active).
With `CCn1c2ccccc2c2cc(C(=O)c3ccc(C)c4ccccc34)ccc21` the figure was 6.35% (active); with `COc1ccc([As]=[As]c2ccc(OC)c(NCS(=O)(=O)O)c2)cc1NCS(=O)(=O)O` (stereo not drawn), 73.7%; with `N/C(=N/N=C/c1ccncc1)N[N+](=O)[O-]`, 104%.
As for `CCOP(=O)(Nc1ccc2c(c1)/C(=N/NC(N)=S)c1ccccc1-2)OCC`, the growth was 100%.
As for `O=C(N/N=C\c1ccc(N(CCCl)CCCl)cc1Cl)c1cccnc1`, the growth was 86.4%.
With `COC(=O)CCc1c[nH]c2ccc(N(CCCl)CCCl)cc12` the figure was 52.7%.
The figure for `COc1cc(C=Nc2cccc(C(=O)O)c2)ccc1N(CCCl)CCCl` is 103%; for `CCCCNC(c1ccc(Cl)cc1)C(O)c1ccc(Cl)cc1` (stereo not drawn) it is 40.9%.
On to `O=C(O)CNC(=O)C(Cl)(Cl)Cl`, for which the growth was 108%.
For the molecule `CC1(C)[C@H](O)[C@H](F)C[C@@]2(C)Oc3ccc(C(=O)Nc4ccc5c(c4)NC(=O)C54CCN(CCCCC#N)CC4)cc3C[C@H]12`, the growth is 83.4%.
The figure for `COC(=O)[C@@H](C)C[C@H](Cc1ccccc1)NC(=O)c1csc([C@@H](C[C@H](C(C)C)N(C)C(=O)[C@@H](NC(=O)[C@H]2CCCCN2C)C(C)C)OC(C)=O)n1` is 5.63% (active); for `N#CCCNc1ccccc1` it is 108%; for `CCCCCC1(CCBr)C(=O)NC(=O)NC1=O` it is 121%.
Take `CC[C@H](C)[C@H](NC(=O)[C@H]1CCCCN1C)C(=O)N(C)[C@H](CCc1nc(C(=O)N[C@@H](Cc2ccccc2)C[C@H](C)C(=O)OC)cs1)C(C)C`: the growth was 29.2%.
With `COC(=O)[C@@H](C)C[C@H](Cc1ccccc1)NC(=O)c1csc([C@@H](C[C@H](C(C)C)N(C)C(=O)[C@@H](NC(=O)[C@H]2CCCCN2C)C(C(F)(F)F)C(F)(F)F)OC(C)=O)n1` the figure was 23.8%; with `NC(CCl)CCl`, 105%.
The figure for `[Cl][Hg][n]1c(-c2ccco2)nc2ccccc21` is 98.6%; for `Cc1cc(N(CCCl)CCCl)ccc1C=Nc1ccccc1-c1ccccc1` it is 59.8%.
The figure for `CCC1CN1CCCCN1CC1CC` (stereo not drawn) is 103%; for `COC(=O)[C@@H](C)C[C@H](Cc1ccccc1)NC(=O)c1csc([C@@H](C[C@H](C(C)C)N(C)C(=O)[C@@H](NC(=O)C23CC(NC(C)=O)(C2)C3)C2CC2)OC(C)=O)n1` it is 97.8%; for `O=[N+]([O-])CC(O)C(Cl)(Cl)Cl` (stereo not drawn) it is 104%.
On to `O=[N+]([O-])c1ccc(OP(=O)(CCl)N(CCCl)CCCl)cc1` (stereo not drawn), for which the growth is 101%.
`CCOc1ccc(/C=C/[N+](=O)[O-])cc1`: the growth was 100%.
The figure for `CN(C)CCCOc1ccc2c(c1)c(C(=O)C(=O)NCCO)cn2Cc1ccccc1` is 108%; for `O=C(CC1(O)C(=O)Nc2ccc(Cl)cc21)c1ccc(C(=O)NCC2CCC3(CC2)OOC2(CCCCC2)OO3)cc1` (stereo not drawn) it is 58.3%.
